Compound activity as filed in PubChem BioAssay.
Only some compounds are listed: those with a hit (about 3.6% of all), similar ones and a draw of the others.
Rango complex inh = qHTS Assay for Inhibitors of Rango (Ran-regulated importin-beta cargo) - Importin beta complex formation. Rango CFP/YFP FRET sensor + importin beta, 45 min. Potency, µM (top dose mostly 92.2 µM), inactives show at the top dose inhibition of complex formation. hit rate 0.031% among 340,000; calls by dose curve;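 also: potency is read from the fitted curve at half-maximal effect; 0% = DMSO wells and 100% = buffer wells lacking importin beta; nearly all actives have a fitted effect of over 15% in size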
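FRET biosensor Rango (snurportin 1 IBB between N-terminal EYFP and C-terminal Cerulean), 50 nM in PBS/1 mM DTT/0.02% Tween-20/0.1% BSA, preincubated 5 min RT with compound; 0.125 microM importin beta added, 45 min RT, CFP/YFP FRET ratio read.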
PLK1 PBD inh = qHTS for Inhibitors of PLK1-PDB (polo-like kinase 1 - polo-box domain): Primary Screen | AID 720504, 2013 | Potency, µM, without a hit: max response, negative = inhibition, usual class: inhibitors | hit rate 2.8% among 360,000 | Serine/threonine-protein kinase PLK1 (Homo sapiens), P53350 | Plk1 PBD binding of FITC phosphopeptide, fluorescence polarization; also: potency is read from the fitted curve at half-maximal effect; series mostly up to about 57 µM; % is scaled to controls: 0 for no effect and ±100 for the full control effect; nearly all actives have a fitted effect of over 65% in size
Rango dissoc inh = qHTS Assay for Inhibitors of RanGTP induced Rango (Ran-regulated importin-beta cargo) - Importin beta complex dissociation; Snurportin-1 (Homo sapiens) + GTP-binding nuclear protein Ran (Homo sapiens) + Importin …; Biochemical FRET Rango-importin beta, RanGTP-induced dissociation; Potency, µM (titrated, usually from 46.1 µM), inactives show top-dose activity change, negative = inhibition; hit rate 0.071% among 340,000; calls by dose curve; also: potency is read from the fitted curve at half-maximal effect; % of control where 0% means no effect; nearly all actives have a fitted effect of over 45% in size
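Rango (0.1 uM)–importin beta (0.25 uM) complex; RanGTP-RCC1 trigger; 45 min RT; CFP/YFP FRET read.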
KAT2A inh = qHTS Assay for Inhibitors of GCN5L2; Histone acetyltransferase KAT2A (Homo sapiens), Q92830; GCN5L2 HAT assay, ThioGlo1 CoA-SH fluorescence; Potency, µM (top dose mostly 58.9 µM), for the others: top-dose activity change, negative = inhibition, most hits filed as inhibitors; hit rate 0.21% among 390,000; AID 504327, 2011; also: potency is read from the fitted curve at half-maximal effect; % is scaled to controls: 0 for no effect and ±100 for the full control effect
Target sequence (Q92830 whole entry, looked up): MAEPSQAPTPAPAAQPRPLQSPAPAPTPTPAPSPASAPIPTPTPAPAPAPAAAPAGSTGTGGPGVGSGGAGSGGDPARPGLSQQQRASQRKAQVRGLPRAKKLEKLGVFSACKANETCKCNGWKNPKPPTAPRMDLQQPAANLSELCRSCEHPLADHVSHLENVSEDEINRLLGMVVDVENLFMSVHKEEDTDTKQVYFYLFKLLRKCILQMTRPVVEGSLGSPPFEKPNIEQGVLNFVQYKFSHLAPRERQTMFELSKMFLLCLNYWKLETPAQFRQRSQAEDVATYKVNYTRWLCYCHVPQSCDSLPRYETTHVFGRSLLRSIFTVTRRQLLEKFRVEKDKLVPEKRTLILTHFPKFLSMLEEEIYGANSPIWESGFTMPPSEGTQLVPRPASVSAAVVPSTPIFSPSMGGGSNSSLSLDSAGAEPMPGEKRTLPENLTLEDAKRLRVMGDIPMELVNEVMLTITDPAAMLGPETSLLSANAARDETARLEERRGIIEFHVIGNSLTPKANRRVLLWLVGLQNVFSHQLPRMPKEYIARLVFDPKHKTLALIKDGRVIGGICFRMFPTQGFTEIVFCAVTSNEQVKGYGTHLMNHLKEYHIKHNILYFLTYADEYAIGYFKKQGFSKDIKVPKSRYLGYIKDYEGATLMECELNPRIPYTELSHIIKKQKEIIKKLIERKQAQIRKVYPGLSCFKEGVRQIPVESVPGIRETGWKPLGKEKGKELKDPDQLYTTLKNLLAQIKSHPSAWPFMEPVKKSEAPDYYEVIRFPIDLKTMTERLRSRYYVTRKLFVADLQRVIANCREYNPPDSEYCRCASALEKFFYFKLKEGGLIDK
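Preincubate 20nM GCN5L2 with compound 15 min, RT → add 50uM ThioGlo1 + 75uM H3(1-25) + 70uM acetyl-CoA → read fluorescence 0 and 20 min. Primary qHTS; fluorescent artifacts likely.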
PI5P4K alpha inh = qHTS for Inhibitors of phosphatidylinositol 5-phosphate 4-kinase (PI5P4K) | PI5P4Kalpha enzyme, ADP-Glo luminescence, 60 min; active compounds read low | max response, % | AID 652105, 2013 | hit rate 1.2% among 330,000 | Phosphatidylinositol 5-phosphate 4-kinase type-2 alpha (Homo sapiens), P48426; active = max response of -50% or lower; inconclusive = between -30% and -50%; inactive = -30% or higher; also: value at the top dose of about 77 µM; % is scaled to controls: 0 for no effect and ±100 for the full control effect
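ADP-Glo luminescence end-point after a 60 min room-temperature kinase reaction. PI5P4Kalpha and substrate in HEPES pH 7.4 buffer with EGTA, 0.1% CHAPS and 5% DMSO; ATP at 5 microM final.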
VDR inh = Inhibitors of the vitamin D receptor (VDR): qHTS. VDR-SRC2-3 peptide fluorescence polarization, 2 h. Vitamin D3 receptor (Homo sapiens), P11473. Potency, µM, for inactives: max response, negative = inhibition, actives largely listed as inhibitors. hit rate 0.93% among 400,000; also: potency is read from the fitted curve at half-maximal effect; % is scaled to controls: 0 for no effect and ±100 for the full control effect
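After 23 nl compound addition and a short centrifugation, plates sat for 2 hours at ambient temperature; polarization of fluorescence then indicated loss of VDR binding to peptide SRC2-3.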
Active calls of the source: *; ? = inconclusive; / = not tested or not shown; [ ] = remark or other dose. Unless noted, calls follow the shape of the dose curve; as a rule, active = well fitted curve in the direction sought with a large enough effect; inconclusive = small, poorly fitted or top-dose-only effect, or another doubt; inactive = no such curve, though single readings can be large; an effect the other way counts as inactive or inconclusive.

SMILES | Rango complex inh | PLK1 PBD inh | Rango dissoc inh | KAT2A inh | PI5P4K alpha inh | VDR inh
O=S(=O)(Nc1ccc(N=Nc2ccc(O)c3ccccc23)cc1)c1ccccc1 | 3.7% | 7.6% | -5.7% | -4.5% | -19.7 | -2.2%
COc1cc(NC(=O)C/C(C)=N/NC(=O)C(=O)NC2CCCCC2)c(OC)cc1Cl | -0.1% | 3.7% | -22.7% | -3.7% | -0.4 | -0.6%
CCCC(=O)c1cc(F)c(N2CCOCC2)cc1C | 2.8% | 23.8µM* | -8.8% | -1.1% | / | -6.4%
Cc1ccc(C)c(NC(=O)CCC(=O)N/N=C/c2cc([N+](=O)[O-])ccc2O)c1 | 2.6% | 37.7µM* | 15.6% | -4.2% | 3.2 | 1.4%
CCOC(=O)[C@]12CCC=C1N(Cc1ccccc1)C(=O)[C@H](CC(=O)NCc1ccc(C)o1)C2 | / | -27.7% | / | / | -19.3 | /
CC(=O)c1ccc(-c2ccc(C(=O)Nc3nc(-c4ccccn4)cs3)o2)cc1 | -0.6% | 26.7µM* | -18.7% | -10.2% | ? | -17.8%
CCC(C(=O)NCCC1=CCCCC1)n1nc(C)c2c(C)n(-c3ccccc3)nc2c1=O (stereo not drawn) | -5.2% | 26.7µM* | -15.1% | -2.0% | 10.3 | ?
COC(=O)c1ccc2c(=O)n(CCCCCC(=O)N3CCN(c4ccccc4)CC3)c(=O)[nH]c2c1 | -2.4% | 29.9µM* | -3.8% | -2.8%[0.501 µM] | -6.1 | ?
COc1ccc(C(=O)Nc2nc3n(n2)C(c2ccc(F)cc2)C=C(c2ccc(Cl)cc2)N3)cc1 (stereo not drawn) | / | / | / | -7.0% | / | 2.3%
Nc1ccc(-c2nc3ccc(C(=O)O)cc3s2)cc1 | ? | -8.5% | ? | 28.2µM* | -22.0 | 0.7%
COc1cc(/C=C2/SC(=S)N(Cc3ccccc3)C2=O)cc(Cl)c1O | ? | -33.1% | ? | -12.6% | ? | -25.5%
CCCN1C(=O)S/C(=C/c2ccc(N3CCOCC3)o2)C1=O | ? | 105.4% | ? | -11.0% | -11.9 | 89.1µM*
O=C(C1CC1)N(CCN(Cc1ccccc1)C(=O)C1CC1)Cc1ccccc1 | ? | 26.7µM* | 22.1% | 2.0% | -7.1 | -8.2%
COCCNC(=O)C(c1ccco1)N(C(=O)Cn1nnc2ccccc21)c1ccccc1C (stereo not drawn) | -0.8% | -3.6% | 6.3% | -1.6% | 2.2 | 0.0%
O=C(Nc1ccc(S(=O)(=O)Nc2ncccn2)cc1)c1ccc(F)c(S(=O)(=O)N2CCOCC2)c1 | -0.2% | 29.9µM* | 32.1% | -0.8% | -15.5 | -29.3%
Oc1ccc(Br)cc1/C=N/n1c(-c2ccccc2)n[nH]c1=S | ? | ? | ? | -20.0% | -7.0 | -16.5%
CCCC1C(C#N)=C(N)Oc2n[nH]c(C(C)(C)C)c21 (stereo not drawn) | 3.0% | 6.7µM* | 5.7% | -3.9% | -28.7 | ?
COc1cc(Cl)c(C)cc1NC(=O)CCCN1C(=O)C(c2ccccc2)Oc2cccnc21 (stereo not drawn) | / | / | / | -5.7% | / | -0.6%
CCc1ccc(CN(Cc2cn[nH]c2-c2ccc(OC)cc2)C(=O)Nc2cc(Cl)ccc2OC)cc1 | / | / | / | -5.2% | / | 9.1%
O=C(CNC(=O)c1[nH]cnc1C(=O)N[C@@H](Cc1ccccc1)C(=O)OCc1ccccc1)OCc1ccccc1 | -5.4% | -0.8% | 5.9% | -8.7% | 9.9 | -25.1%
CCCOc1ccc(NC(=O)CC2C(=O)N(c3ccc(Cl)cc3)C(=O)N2CCc2ccncc2)cc1 (stereo not drawn) | / | / | / | -12.5% | / | 14.0%
Cc1nc(Nc2ccccc2)sc1C(=O)c1ccc(F)cc1 | -1.9% | -0.4% | -12.5% | -19.9% | 4.3 | -2.9%
COC(=O)c1ccc2c(=O)n(CCc3ccc(S(N)(=O)=O)cc3)c(SCC(=O)C(C)(C)C)nc2c1 | / | / | / | -10.2% | / | 14.5%
Cc1ccc([C@H]2C(C(=O)O)=C[C@@H](CC3CCCC3)N2S(=O)(=O)c2ccc(C)cc2)cc1 | -2.5% | -25.0% | -1.1% | -13.1% | -3.7 | -15.1%
O=C(c1ccccc1)N1N=C(c2ccco2)CC1c1cccs1 (stereo not drawn) | -0.7% | 21.2µM* | 19.2% | -9.8% | ? | 8.7%
SMILES | Rango complex inh | PLK1 PBD inh | Rango dissoc inh | KAT2A inh | PI5P4K alpha inh | VDR inh
COC(=O)Cc1c(C)c2cc3c(c(C)c2oc1=O)OCN(CCc1ccc(OC)cc1)C3 | / | / | / | 31.6µM* | / | 10.7%
CC1(C)CC2C1CC[C@]1(C)CCC3C(C(=O)O)CC(=O)O[C@]32C1 (stereo partly drawn) | / | / | / | 7.94µM* | / | -5.8%
Cc1ccccc1S(=O)(=O)N1[C@@H](c2ccc(Br)cc2)C(C(=O)O)=CC[C@H]1c1ccc(Cl)cc1 | 6.8% | 21.2µM* | -15.7% | ? | -3.4 | ?
CCn1ccnc1CN1CCc2c([nH]c3ccccc23)C1C1CCCCC1 (stereo not drawn) | -0.7% | 26.7µM* | -5.7% | -7.4% | -6.5 | ?
CCOc1ccc(/C=C/c2nc(C#N)c(N3CCCCC3)o2)cc1 | / | / | / | -15.1% | / | 21.9%
O=C1/C(=C/c2cccs2)Cc2ccccc21 | -0.7% | -7.4% | -13.4% | -1.5% | 4.4 | -9.0%
CC1Cc2cc(/C=C3/SC(=S)NC3=O)ccc2O1 (stereo not drawn) | -1.6% | ? | 5.4% | -19.9% | -94.5* | 87.3%
CCc1cc(=O)[nH]c(-n2[nH]c(-c3ccccc3)cc2=O)n1 | 3.4% | -8.1% | -0.7% | -2.7% | -3.2 | 11.8%
Cc1ccc(/C=C/C(=O)c2ccccc(=O)c2O)cc1C | ? | 29.9µM* | 8.2µM* | -3.3% | -21.0 | 44.7µM*
Cc1ccc(NC(=S)N/N=C2\CC3CC=CC23)c(C)c1 (stereo not drawn) | 1.8% | ? | 24.8% | -18.4% | -20.3 | ?
CC(=O)N1CC(C)Sc2ccc(S(=O)(=O)NCCc3cccc(C)c3)cc21 (stereo not drawn) | -7.5% | 11.9µM* | -11.7% | -1.8% | -20.3 | ?
CC(=O)N1CCCc2cc(S(=O)(=O)N(C)CC(=O)Nc3ccc(C(C)C)cc3)ccc21 | / | / | / | -8.3% | / | 12.7%
